Measured values: article PMC12136788
Changes are numbered by the printed parent chain. The full ranking holds about 24,000 sequences; the median of “enrichment r” is about 0.99, and the highest 2% start at about 3.7. The sample holds the highest values, similar sequences and a random draw of the others, so the mix is not that of the screen.

T1: UNK ZnF1-3 (human, UniProt Q9C0B0 31-174)
T1 sequence: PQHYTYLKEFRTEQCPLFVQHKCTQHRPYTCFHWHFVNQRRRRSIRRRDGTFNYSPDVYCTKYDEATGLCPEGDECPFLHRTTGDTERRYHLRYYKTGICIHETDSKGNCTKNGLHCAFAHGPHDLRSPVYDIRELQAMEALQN

B1: chr17:47010600:47010601:-_ENSG00000159210_ENST00000290330|hu_hu|FALSE|FALSE (ssRNA)
RNA: GGGAGUUCUACAGUCCGACGAUCACUGACAGUCACGUAGCCAUUCUCUGCCAGCUGCAGCACCACGGUGUGAUCCAUAUUGAGCUCAGCUGGAACAGACUGAAUGAGGUAAGUGCCGCCCACAGGGAUGAUGCCGAAGCCAGUCAACAGAGGAUUGAGCAUCA
B2: chr2:217001844:217001845:+_ENSG00000079246_ENST00000392132|hu_hu|FALSE|FALSE (ssRNA)
RNA: GGGAGUUCUACAGUCCGACGAUCGCCGACUUGAGGAUUAGCUCUUUUGUCAUAAGCAUAUCGAACUAUGGCCACCAUGUCUAAGUCAUCCAAAGCAUGAAUCAGGGAGGAAAGUGCAACUGCAGCUGCCUCAUCAUCUCUUGCCAACAGAGGAUUGAGCAUCA
B3: chr21:40768814:40768815:+_ENSG00000182093_ENST00000333781|hu_mus|motif|central (ssRNA)
RNA: GGGAGUUCUACAGUCCGACGAUCCUGGCCUUCCCCUCAGCUGAAAGGGUGGAGAACGAUAGCCACAACUUUGUUACAGACGGAAAUCCAACAGGUGAUUCCAAUUCCACCUGCUACUCGAGUAGGAAAGGCUACCAGGCGGUCCAACAGAGGAUUGAGCAUCA
B4: 96412582_96412966_892_CDS_ENSG00000111144_ENST00000228740|human|control|control (ssRNA)
RNA: GGGAGUUCUACAGUCCGACGAUCGCCACCAUAAGGGAAGGAUGGUGGCAGGACCAAUAGGUCAUACUGUCCCCAUACAUACGGUCCUCCCAGAUCUUCUGCUAUUUUAAGCAUAGAUUCAGUCUCAGAAAACUCAUAAGCAGACAACAGAGGAUUGAGCAUCA
B5: 32585910_32588873_1288_CDS_ENSMUSG00000024381_ENSMUST00000025239|mouse|control|control (ssRNA)
RNA: GGGAGUUCUACAGUCCGACGAUCUGAGAAAGGCCCAGGGGCCUCAAACUGGGAGGGGGUGGUCACGCUGAUCUCAGGGACAAAUGCGUCAUCAAAAAGGCUGAGAAUCUGCUCCUGCUUCAUCUCCUUGGAUGGGGUGUGUUUCAACAGAGGAUUGAGCAUCA
B6: chrX:117107323:117107324:-_ENSG00000003096_ENST00000371878|hu_mus|motif|central (ssRNA)
RNA: GGGAGUUCUACAGUCCGACGAUCUUUGAGCUGCAACAGUACAAAUGGGAUAUAAACCUCAGCAUAGCCUUAGGCCACAGCGGAUAGAGAUCAGUGACUAAAUUCAGCAGCCCGCUUUCCUCCUGUGAAAGCUCUGGCCACACACAACAGAGGAUUGAGCAUCA
B7: chr16:18799448:18799449:-_ENSG00000134419_ENST00000563390|perfect_dup|FALSE|FALSE (ssRNA)
RNA: GGGAGUUCUACAGUCCGACGAUCCCUUCCUGUGAGGUUCACAACAAUCUUCCCAGCUCUGUGAUCAUCAAUGAUCUCAAAUUCACCAAUGUAUCCGUGCUUCAUCAUCACGGUUAAGAACCGAACGAUGACUUUAGAACAUGGCAACAGAGGAUUGAGCAUCA
B8: 99623494_99624154_931_CDS_ENSMUSG00000067567_ENSMUST00000087916|mouse|control|control (ssRNA)
RNA: GGGAGUUCUACAGUCCGACGAUCCUGAAUGGGCACAUUGACACUGUAGUACCGUCCUUUCCCCAGGCCAACAUCAGACAUGUCACCUGUUCCUGGGAAAAAUCCUGGGGAGAACUUGUGCAGGGACACAGUCAUAACCUUCGACAACAGAGGAUUGAGCAUCA
B9: chr1:172123744:172123745:-_ENSMUSG00000026667_ENSMUST00000150821|mus_hu|motif|central (ssRNA)
RNA: GGGAGUUCUACAGUCCGACGAUCAAACGCAUUGUUCACACUUUUUAGGAAUAUAGGAAAGUGGAAAAUAAAAGUUCUUUGCGGUUCAGCAGGAAAGAGUUUAAAAGACUUGAAUGGAAAUCAGAAAUUUAGGGAUUUGAGAAACAACAGAGGAUUGAGCAUCA
B10: 37607701_37614754_715_CDS_ENSG00000102710_ENST00000475892|human|control|control (ssRNA)
RNA: GGGAGUUCUACAGUCCGACGAUCGCUCUCAAGCAAAAGUUUGUCUUCCUGGGUCCAUUUGUGGUUAUCACUUGUUAUUGAAUGUACAUCACAAAUUAAAGUCUGCAUUGUUGGACGUAAGAGAAUGUGCCGACUUUGGUAACCCAACAGAGGAUUGAGCAUCA
B11: chr9:14812383:14812384:-_ENSMUSG00000031934_ENSMUST00000164273|mus_mus|mus_mus_mus_hu_True|68_88 (ssRNA)
RNA: GGGAGUUCUACAGUCCGACGAUCAUAGCCCAGGUAGAUACACGCUAACAGUAUAACGAUGAGUGUCACCAGCCGGCAGCUAAUGUACUUGAUGAUUAAAUUAUUAGAAUUUUUCUUUGUCUUCAAGUACUGCUCCACAAUUGGCAACAGAGGAUUGAGCAUCA
B12: chr2:183789671:183789672:-_ENSG00000061676_ENST00000360982|hu_hu|FALSE|FALSE (ssRNA)
RNA: GGGAGUUCUACAGUCCGACGAUCUGGCAGGUACACUUGAAUUUCAAAAAUUUAAAACAUAUAUAAAAAGUGGUUAGGGACUAACAUUUGUAUCAACAGUUGAUAAAUGUCUAAGAUUGUUUAUUAUACAGCAGGGUACAAUGGCAACAGAGGAUUGAGCAUCA
B13: chr2:183789671:183789672:-_ENSG00000061676_ENST00000360982|hu_hu|motif|central (ssRNA)
RNA: B12 RNA with U81G, A82G
B14: 142051865_142054343_4063_CDS_ENSG00000114127_ENST00000264951|human|control|control (ssRNA)
RNA: GGGAGUUCUACAGUCCGACGAUCUGACUGUACUUCAUUUUCUUUGGAGAUAUUCAAAGAUGCUAAAAAGUUCUCAAUUCCAGAGUUAGGCUGCUUAUUGGACAUUUUUUGGGACCAACACUCAGCUUUAGGACUCUUACACUCCAACAGAGGAUUGAGCAUCA
B15: chr19:42259214:42259215:+_ENSMUSG00000018820_ENSMUST00000165783|mus_mus|FALSE|FALSE (ssRNA)
RNA: GGGAGUUCUACAGUCCGACGAUCGCUAUAGUGACUGCUGCAGACUCAGAGACACUAGGAAAGUUGCAAGUGUAUAUUUUCUAUCUAAAUUUCUAACUAAAAUUUGCCCUGUUUUAUUCACUGGCCCAAAGGAUUCUUUUUUAACAACAGAGGAUUGAGCAUCA
B16: chr8:93522421:93522422:+_ENSMUSG00000056608_ENSMUST00000048665|mus_hu|FALSE|FALSE (ssRNA)
RNA: GGGAGUUCUACAGUCCGACGAUCAGACUGGAUCAUUGCUUGAAGAUGAAAAUCAGAAGCAGCUGGAUUGUAAGUAUCUCUAAAUUCUCCAAGUAUUUUCUCCUCAGCACCUUUUAUAAGAUAUGGAUGAUUACAACAUUUCCUCAACAGAGGAUUGAGCAUCA
B17: chr11:44378942:44378943:+_ENSMUSG00000019189_ENSMUST00000019333|mus_mus|motif|central (ssRNA)
RNA: GGGAGUUCUACAGUCCGACGAUCUUUAAAUUUAUUAAGACAUUCAGCUAUGUCUGUCAGUCUACAUCCAAAUUUGCGGCGGAAAACAAAGGAAAACCACACCCCACAGUAGGAAUACCAAGUCUGAAAUACACUUUUUUUUGACAACAGAGGAUUGAGCAUCA
B18: chr3:102833055:102833056:+_ENSMUSG00000068823_ENSMUST00000029446|mus_mus|FALSE|FALSE (ssRNA)
RNA: GGGAGUUCUACAGUCCGACGAUCUCAGUAGUAUUUGCUGACUCUUCUUUUUUCAGCACAAGUUCCAAAGGAUGAAAGUUGCUAGUAUUUAAAAAAAGAAAAAAAAAAGAAAAAGAAAAAAAGAAAAAAAAAAGGAGAGCGAGACAACAGAGGAUUGAGCAUCA
B19: chr3:102833055:102833056:+_ENSMUSG00000068823_ENSMUST00000029446|mus_mus|motif|central (ssRNA)
RNA: B18 RNA with U82G, A83G
B20: chr8:117878989:117878990:-_ENSG00000164754_ENST00000297338|hu_hu|hu_hu_hu_mus_True|8_8 (ssRNA)
RNA: GGGAGUUCUACAGUCCGACGAUCCCAGAGGCCCUCGUUUACUGAGGACAAAAUGUGCGUAGAACAUUUUUCUUAUUUGCUAUGAAAUAAGAAGAAACCUGGAUCUCGGCGGGGAGCCGGGAGGGGUUGGGUGGCCCGGGAGGGCAACAGAGGAUUGAGCAUCA
B21: chr3:100058692:100058693:+_ENSG00000114021_ENST00000480073|hu_mus|motif|central (ssRNA)
RNA: GGGAGUUCUACAGUCCGACGAUCAUAGUCAGGAAAGUAGGUUGUUCCAUAUGGAGAAUUGAAGCACUCAGGCAGAGAAACGGUGUUGGCACCUUGCUUUGCUGCCUCCCGCACUAGGCUACAAGCCCGGGUAAGGUUAUCUGACAACAGAGGAUUGAGCAUCA
B22: chr10:1038552:1038553:+_ENSG00000107937_ENST00000545048|hu_hu|FALSE|FALSE (ssRNA)
RNA: GGGAGUUCUACAGUCCGACGAUCCAUAGAACGGAUGAAUAUCAUCCAAUUUGGGGAAAUCUGUUAGAAUUUGUGAAAGUCUAUCAUGGUAAUUCUGUUGAGUAAAUUUGACUUUUCUCAUGUAAAAAUGUCUAAUGCGAUGUACAACAGAGGAUUGAGCAUCA

Molecular target: T1, UNK ZnF1-3
Assay: nsRBNS (natural sequence RNA bind-n-seq); RBNS binding buffer (assumed for nsRBNS): 25 mM Tris pH 7.5, 150 mM KCl, 3 mM MgCl2, 0.01% Triton X-100, 500 ug/ml BSA, 20 U/ml SUPERase-In, 4 C; UNK is unkempt and MSI1 is Musashi-1; names of the RNAs are library labels; protein concentration not given here; high values mean tight binding

Binder	binding signal
B1	0.843 enrichment R
B2	1.53 enrichment R
B3	1.05 enrichment R
B4	0.524 enrichment R
B5	1.65 enrichment R
B6	1.34 enrichment R
B7	0.793 enrichment R
B8	0.68 enrichment R
B9	3.57 enrichment R
B10	0.803 enrichment R
B11	1.31 enrichment R
B12	4.06 enrichment R
B13	6.64 enrichment R
B14	0.644 enrichment R
B15	1.32 enrichment R
B16	1.27 enrichment R
B17	1.46 enrichment R
B18	5.11 enrichment R
B19	8.15 enrichment R
B20	1.2 enrichment R
B21	1.65 enrichment R
B22	0.818 enrichment R
